# ANO1 activ: activates or potentiates the mouse TMEM16A chloride channel; HEK293 TMEM16A/YFP-H148Q/I152L, iodide quench fluorescence; stronger effect = lower value; B-score at 10 µM; 340,000 tested, 0.3% active; AID 623877;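 active = fluorescence-ratio B-score plate-corrected deviation score at least 3 library SD below zero, with starting fluorescence score within 5 deviations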;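 also: channel opened by trigger with iodide after compound preincubation; score built on the fluorescence ratio of max minus min over baseline; more negative score means more quench and so TMEM16A activation or potentiation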
# MPTP inh: blocks calcium-induced mitochondrial swelling | isolated mouse mitochondria, Ca2+ swelling absorbance, 30 min | inhibition, % at 10 µM | 360,000 tested, 1.4% active;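 active = inhibition of 50% or more, scaled per plate between neutral and stimulator controls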
# CRFR2-BP antag: CRF-BP/CRF-R2 complex antagonism | HEK293 CRF-R2/CRF-BP, CRF-induced calcium fluorescence | 350,000 tested, 0.59% active | AID 588475 | inhibition, % at 11.8 µM;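 active = inhibition of the ligand-induced calcium signal above about 50% at the single tested concentration, limit read from the data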
# NR3A LBD binder: modulators (binders) of human NR3A ligand-binding domain | NR3A LBD differential scanning fluorimetry, Tm shift; 0% = protein alone, 100% = glycine-bound protein | Tm shift relative to glycine control, % at 25 µM | 340,000 tested, 2.5% active | AID 1259313;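 active = melting temperature shift of at least 10% of the positive control shift, at one fixed dose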
# ANO1 block: mouse TMEM16A channel inhibition, primary screen; HEK293 TMEM16A/YFP iodide influx fluorescence, ionomycin; normalized B-score (activity score, 25-100; higher = stronger inhibition) at 10 µM; 310,000 tested, 1.2% active; AID 588511;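 active = ratio plate-corrected score three or more library SD toward inhibition, starting fluorescence score within five deviations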;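 also: score derived from kinetic fluorescence span divided by baseline fluorescence per well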
# CRFR2-BP ag: CRF-BP/CRF-R2 complex agonism; HEK293 CRF-R2/CRF-BP, calcium dye fluorescence (FLIPR); percent of saturating CRF peptide response; activation, % at 13.2 µM; 350,000 tested, 0.46% active; AID 588473;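 active = activation of at least 50%, plus an integration ratio under a set limit after plate pattern correction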
# Numbers stand for hits; – = inactive; · = not tested or not shown. An excerpt weighted towards active compounds, which were near 5.1% of everything screened.
SMILES,ANO1 activ,MPTP inh,CRFR2-BP antag,NR3A LBD binder,ANO1 block,CRFR2-BP ag
COc1cccc(CN2CCN(Cc3cc(OC)c(OC)cc3[N+](=O)[O-])CC2)c1,–,–,64,–,–,–
Cc1ccc(S(=O)(=O)NC(C)C(=O)OCC(=O)Nc2sccc2C(N)=O)cc1 (stereo unspecified),·,–,–,·,·,–
O=C(N/N=C/c1cccnc1)c1cc2c(ccc3ccccc32)o1,–,–,–,–,–,–
CS(=O)(=O)N1CCN(C(=O)COc2ccc3ccccc3c2)CC1,–,–,64,–,–,–
Cc1nn(C(C)C(=O)O)c(=O)c2ccccc12 (stereo unspecified),–,–,56.8,–,–,–
CCOc1ccc(N(CC(=O)NCC2CCCO2)C(=O)CCC(=O)Nc2nccs2)cc1 (stereo unspecified),–,–,52,–,–,–
Cc1ccc(-n2nnnc2SCC(=O)Nc2cccnc2Cl)cc1,–,–,53.4,–,–,–
Cc1ccc(NC2CCCN(C(=O)CN3C(=O)CSC3=O)C2)cc1C (stereo unspecified),–,–,–,11.1,–,–
O=C(Cn1nnc2ccccc21)N1CCCCC1,–,–,–,–,–,–
COc1ccccc1CCNC(=O)CCn1c(=O)c2cccn2c2ccc(F)cc21,–,–,–,–,–,–
COc1ccc(C(=O)CC(=O)Nc2ccc([N+](=O)[O-])cc2)cc1,–,–,–,24.4,–,–
CC(C)(Oc1ccc(Br)cc1Cl)C(=O)Nc1ccon1,–,–,–,12.8,–,–
O=C(NCc1cccnc1)Nc1cccc([N+](=O)[O-])c1,–,–,–,–,–,–
Cc1ccsc1C1NC(=O)c2c(sc3c2CCN(C)C3)N1 (stereo unspecified),–,–,–,–,–,65
COc1ccc(/C=N/OCC(=O)NC(c2ccccc2)c2ccccc2)c(OC)c1,–,–,–,–,–,–
O=C(NNC(=S)Nc1cccc(C(F)(F)F)c1)c1ccccc1Cl,–,–,–,–,25,–
S=C(NCc1ccccc1)N1CCN(Cc2ccc3c(c2)OCO3)CC1,–,–,–,–,–,–
O=C(N/N=C/c1cc(Cl)c(O)c(Cl)c1)c1cc2c(ccc3ccccc32)o1,–,–,–,–,100,–
CC(C)(C)n1nnnc1C(c1cccnc1)N(Cc1ccccc1)Cc1ccco1 (stereo unspecified),–,–,–,–,–,–
COc1ccc(NC(=O)c2cc(-c3cc(C)c(C)cc3O)n[nH]2)c(OC)c1,–,–,–,42,–,–
CNC(=S)N(CCc1c(C)[nH]c2ccc(C)cc12)Cc1cccnc1,–,–,–,–,–,–
COc1ccccc1N1CC(C(=O)OCC(=O)c2c(N)n(C)c(=O)n(C)c2=O)CC1=O (stereo unspecified),·,–,–,·,·,–
COc1ccc(C(=O)NC(=S)NNC(=O)c2ccc3ccccc3n2)cc1,–,–,–,11,–,–
Cc1nn(-c2ccccc2)c(C)c1C(=O)OCC(=O)Nc1ccccc1Cl,·,–,–,·,·,–
Cc1cc(Nc2cccc(Cl)c2)nc(-c2ccccc2O)n1,–,–,–,36.6,–,–
SMILES,ANO1 activ,MPTP inh,CRFR2-BP antag,NR3A LBD binder,ANO1 block,CRFR2-BP ag
Cc1cc(C)n(C(=O)CCNC(=O)c2ccccc2Br)n1,–,–,–,–,–,–
CC(=O)c1cccc(NC(=O)c2ccc3c(c2)CCCC3)c1,–,–,–,–,–,–
O=C(Nc1cccc(C(F)(F)F)c1)C1(c2ccccc2)CC1,–,–,–,12,–,–
CCCCNC(=S)N(C)/N=C/c1c(C)[nH]c2ccccc12,–,–,–,12,–,–
CN(Cc1cn[nH]c1-c1ccc2c(c1)OCO2)C1CCOCC1,–,–,–,–,–,–
CCN(CC)c1ccc2cc(C(N)=O)c(=N)oc2c1,–,–,–,–,–,258
c1ccc(CSc2nnc(Cc3ccccc3)o2)cc1,–,–,–,–,–,–
O=C(Nc1nnc(S(=O)(=O)N2CCCCC2)s1)c1ccc(Cl)cc1,–,–,70.8,–,–,–
Cc1cc(C(=O)COC(=O)COc2ccc(C#N)cc2)c(C)n1C1CC1,–,–,–,–,–,–
O=C(COc1ccc(/C=N/NC(=O)c2ccncc2)cc1)Nc1ccccc1,–,–,–,11,–,–
COc1ccc(C(=O)NCC(=O)OCC(=O)N2CC(C)OC(C)C2)cc1OC (stereo unspecified),–,–,–,–,·,–
Cc1ccc(OCC(=O)NNC(=O)C2CC(=O)N(c3ccc4c(c3)OCCO4)C2)cc1 (stereo unspecified),–,–,–,–,–,–
C=CCn1c(=NC(=O)c2cc(-c3cccs3)nc3ccccc23)sc2cc(S(N)(=O)=O)ccc21,–,–,–,27.6,–,–
O=C(COC(=O)C1CCN(S(=O)(=O)c2ccccc2)CC1)NC(=O)c1ccc(OC(F)F)cc1,–,–,131,–,–,–
CCOC(=O)c1ccccc1NC(=O)COC(=O)CSC(C)C(=O)Nc1cc(C)on1 (stereo unspecified),–,–,–,–,–,–
CN(Cc1ccc([N+](=O)[O-])cc1)c1ccccc1,–,–,55.2,–,·,–
COc1ccc(C(=O)c2c(C)oc3ccc(O)cc23)cc1,–,–,–,–,–,–
CC(=O)N1CCN(C(c2ccccc2)c2nnnn2C(C)(C)C)CC1 (stereo unspecified),·,–,·,·,·,·
CC(C)(C)OC(=O)NC(Cc1ccccc1)C(=O)N1CCC(C(=O)NCC(=O)Nc2ccc(F)cc2)CC1 (stereo unspecified),–,–,66.7,–,–,–
Cc1ccccc1-n1c(SC(C)C(=O)NCC2CCCO2)nnc1-c1ccncc1 (stereo unspecified),–,–,–,–,·,–
O=S(=O)(N/N=C/c1ccc(Cl)cc1)c1ccc(Cc2ncc(C(F)(F)F)cc2Cl)s1,–,–,–,29,–,–
O=C(Nc1c2c(nn1-c1ccc([N+](=O)[O-])cc1)CS(=O)(=O)C2)c1ccccc1F,–,–,–,–,–,–
Cc1ccc(NC(=O)Nc2nc3ccccc3s2)cc1NC(=O)Nc1nc2ccccc2s1,–,–,–,27.9,–,–
O=C(Nc1cc([N+](=O)[O-])c2[nH]c(=O)c3ccccc3c2c1)C(F)(F)F,–,–,–,43.7,·,–
Cc1ccc(CNC(=O)c2ccc(N(C)C)cc2)cc1,–,–,–,–,–,–
SMILES,ANO1 activ,MPTP inh,CRFR2-BP antag,NR3A LBD binder,ANO1 block,CRFR2-BP ag
CCc1c(C)[nH]n(-c2nc(-c3ccccc3)cs2)c1=O,–,–,–,–,–,–
COc1ccc(S(=O)(=O)Nc2cccc3c2O[C@H](CN(C)C(=O)NC(C)C)[C@@H](C)CN([C@H](C)CO)C3=O)cc1,–,–,–,15.7,·,–
CSc1cccc(CN2CCC(Oc3ccc(C(=O)N4CCCCC4)cc3)CC2)c1,–,–,–,–,–,–
CCOc1ccc(S(=O)(=O)N(C)c2ccc(OCC(=O)Nc3ccccc3F)cc2)cc1,–,–,–,–,·,–
COc1cc(/C=C2\SC(=O)N(Cc3ccc(Cl)cc3)C2=O)cc([N+](=O)[O-])c1O,–,–,54.7,–,·,–
O=C(Cc1cn2ccsc2n1)NCCc1ccc(F)cc1,-49,–,–,–,–,–
CCc1ccccc1NC1c2ccccc2C(=O)N1c1cc(C)ccn1 (stereo unspecified),–,–,–,16.6,–,–
C=Cn1cc[n+](CC(=O)c2ccc(Cl)cc2)c1,–,–,117,–,–,–
